Measurements taken from PubChem BioAssay AID588346 (National Center for Advancing Translational Sciences (NCATS), 2011).
Records with an inconclusive call do not appear. Activity calls are given as the source filed them. Calls come from the whole dose curve; as a rule, active = well fitted curve in the direction sought with a large enough effect; inconclusive = small, poorly fitted or top-dose-only effect, or another doubt; inactive = no such curve, though single readings can be large or run the other way.

test: qHTS Assay for Inhibitors of Histone Lysine Methyltransferase G9a: Hit Confirmation in b-rIgG Counterscreen; settings: AlphaScreen b-rIgG bead counterscreen, signal interference; series mostly up to 55.7 µM
Source text: Methylated lysines, on the N-terminal tails of histone proteins serve as epigenetic markers to recruit factors that can then modify local chromatin structure to lead to functional consequences. G9a and other members of the SUV39 family of the SET domain-containing superfamily of histone lysine methyltransferases (HMT) have been identified to specifically methylate Lys9 of histone H3 (H3K9). G9a catalyzes the mono- and di-methylation of H3K9 in mammalian euchromatic regions, where the resulting H3K9me2 is indicative of transcriptional repression. […] The inhibition of G9a will result in transcriptional activation and work synergistically with DNA methyltransferase and histone deacetylase inhibitors, to kill cancer cells. This qHTS assay for identification of G9a inhibitors is a chemiluminescence based AlphaScreen (PerkinElmer). Methylation of biotinylated-histone peptide is measured through specific antibody-based detection, in conjunction with streptavidin-coated donor and anti-IgG antibody-coated acceptor beads. The method is particularly well suited for detection of inhibitors acting by the desired histone peptide competitive mechanism and is applicable to testing other HMTs. Although AlphaScreen has significant advantages with its utility in a variety of epigenetic target assays, the primary screening data provided in this deposition should be used with caution due to the prevalence of screening artifacts. Because an AlphaScreen counterscreen is highly recommended to be run against any putative actives to eliminate non specific artifacts, this assay was used as a counterscreen. Quinn et al. A chemiluminescence-based method for identification of histone lysine methyltransferase inhibitors. Mol Biosyst 6(5): 782-8. 2010. PMID: 20567762 [2] Baell,Holloway. New substructure filters for removal of pan assay interference compounds (PAINS) from screening libraries and for their exclusion in bioassays. J Med Chem. 53(7):2719-40. 2010. PMID: 20131845 NIH Chemical Genomics Center [NCGC] NIH Molecular Libraries Probe Production Network [MLPCN] MLPCN Grant: MH084681-02 Assay Submitter (PI): Structural Genomic Consortium - Toronto, Peter Brown
Biotinylated rabbit-IgG (b-rIgG) (Santa Cruz Biotechnology, Inc., Santa Cruz, CA) was added to 1,536-well plates in a 3 uL dispense. Compounds were added in a 23 nL pin-transfer step, and plates were incubated at room temperature for 15 min. Streptavidin-coated donor and anti-rIgG acceptor AlphaScreen beads were added (1 uL) for final concentrations of 20 ug/mL each bead and 1 nM b-rIgG, and plates read on the Envision after a 15 min incubation at room temperature in the dark.

Row | SMILES | outcome
1 | CCCN(CCC)CCc1c[nH]c2ccc(C(N)=O)cc12 | inactive
2 | C/C(O)=C(\C#N)C(=O)Nc1cc(Br)ccc1Br | inactive
3 | COc1ccc(OC)c(N2C(=O)NC(=O)/C(=C\c3ccc([N+](=O)[O-])s3)C2=O)c1 | inactive
4 | O=C1NC(=O)N(CCc2ccc(F)cc2)C(=O)/C1=C/C=C/c1ccccc1 | inactive
5 | Oc1ccc2c3c1O[C@H]1[C@@H](O)CC[C@@]4(O)C(C2)N(CC2CCC2)CCC314 (some centres not stated) | inactive
6 | NCCc1c[nH]c2ccc(O)cc12 | inactive
7 | CN1CSC(=S)N(C)C1 | inactive
